# Source: PubChem (Sanford-Burnham Center for Chemical Genomics)
# In the library only some 4.1% were active in any assay of this set; here they are far more common.
# pCIP destab: p/CIP-EGFP fusion destabilizers, primary screen, fluorescence, F442A cells; Q05BA5; 16 h; decrease of EGFP signal, % at 10 µM; 290,000 compounds, 0.01% hits;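 active = EGFP signal decrease of at least 30% at 10 µM or well 3 SD below plate mean, unless failing retest; inactive = the rest, including hits failing retest or dose response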
# FAS TE block: FAS thioesterase domain inhibitors, primary screen, biochemical, fluorescence intensity, uHTS | Fatty acid synthase (Homo sapiens), P49327 | recombinant FAS-TE, OMFH fluorogenic substrate, fluorescence endpoint | inhibition, % at 15 µM | 360,000 compounds, 0.67% hits | AID 602261, 2012;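 active = compounds whose normalised, plate-corrected inhibition of enzyme fluorescence in the single-dose primary screen is 50% or more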;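 note: 0% = DMSO with enzyme and 100% = substrate without enzyme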
# GRIN3A LBD mod: binders of NR3A ligand-binding domain, primary screen, biophysical, differential scanning fluorimetry, uHTS. NR3A LBD differential scanning fluorimetry, Tm shift; 0% = protein alone, 100% = glycine-bound protein. AID 1259313, 2017. Tm shift relative to glycine control, % at 25 µM. 340,000 compounds, 2.5% hits;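 active = melting temperature shift of at least 10% of the positive control shift, at one fixed dose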
# beta cell repl: inducers of MIN6 beta-cell proliferation, primary screen, ATP luminescence, uHTS; proliferation, % at 10 µM; MIN6 cells proliferation, ATPlite luminescence, 48 h; cells starved in 0.2% serum; 100% = growth in 10% serum; 330,000 compounds, 0.29% hits; AID 2380, 2010;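 active = compounds whose signal lies at least 3.5 SD above the mean of all wells on their plate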;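 note: 0% = DMSO-treated cells in low-serum medium and 100% = 10% serum control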
# MPTP block: mitochondrial permeability transition pore inhibitors, primary screen, biochemical, isolated mouse mitochondria, absorbance. Ca2+ swelling absorbance, 30 min. inhibition, % at 10 µM. 360,000 compounds, 1.4% hits;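 active = inhibition of 50% or more, scaled per plate between neutral and stimulator controls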;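 note: 0% = DMSO wells given calcium and 100% = 1 mM EGTA wells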
# MPTP counter: fluorescence retest of MPTP screen hits in isolated mitochondria, single concentration. shares compounds with MPTP block. membrane potential, Rhodamine 123 fluorescence. inhibition, % at 10 µM. 5,000 compounds, 78% hits. AID 624504, 2012; in the data active = inhibition above about 22%;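 note: 0% = DMSO vehicle and 100% = positive control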
# MPTP abs DR: mitochondrial permeability transition pore inhibitors, dose response, biochemical, absorbance, uHTS hits | isolated mitochondria swelling | 780 compounds, 58% hits | AID 651561, 2012 | shares compounds with MPTP block | IC50, µM; in the data active = IC50 below about 20 µM
# MPTP cs DR: fluorescent counter-screen in isolated mitochondria, dose response, counter-screen for MPTP inhibitor project, biochemical, fluorescence, uHTS hits; isolated mitochondria counterscreen, fluorescence read-out; 780 compounds, 49% hits; IC50, µM; shares compounds with MPTP block; in the data active = IC50 below about 80 µM
# Active calls of the source: *; i = inactive; . = no result shown.
SMILES,pCIP destab,FAS TE block,GRIN3A LBD mod,beta cell repl,MPTP block,MPTP counter,others
CCCCCCC(C)NC(=S)Nc1cc(S(=O)(=O)N(C)C)ccc1C (stereo not given),1.3,32.6,0.9,-3.5,64.3*,78.7*,
CC(=O)Nc1cccc(-c2ccnc3c2CC(C)(C(=O)Nc2cccc(C(C)=O)c2)O3)c1 (stereo not given),.,-1.3,.,.,-0.7,.,
C[C@@H]1CN([C@@H](C)CO)C(=O)Cc2cc(NC(=O)Nc3cccc4ccccc34)ccc2O[C@@H]1CN(C)S(C)(=O)=O,.,-9.1,-10.3,-1.8,0.7,.,
Cc1cccc(C)c1OCC(O)Cn1c2ccccc2c2ccccc21 (stereo not given),-2.3,36.4,8.7,-6.1,14.0,.,
COc1ccc([C@H]2CC(=O)C=C(c3ccc(CNC(=O)OC(C)(C)C)cc3)C2)cc1,.,25.1,2.7,-7.4,70.9*,80.4*,
CC1(C)SC(=S)N(/N=C/c2ccccc2)C1N(O)C(=O)Nc1ccc([N+](=O)[O-])cc1 (stereo not given),-21.7,-183.4,14.5*,-3.4,100.9*,98.2*,
N#C/C(=C(/O)COC(=O)c1ccccc1O)c1nc2ccccc2s1,5.4,1.5,12.8*,-5.0,100.1*,93.6*,
CCC1(C)Cc2c(sc(NC(=S)NC(=O)c3ccccc3)c2C#N)CO1 (stereo not given),-7.6,10.0,22.5*,-5.7,82.9*,5.1,MPTP abs DR=i;MPTP cs DR=4.51*
Fc1cccc(NC(=S)NNc2ccccc2)c1,-3.9,0.8,0.9,-6.0,0.6,.,
O=[N+]([O-])c1ccc2nc(-c3cccnc3)[nH]c2c1,-4.9,5.0,1.1,-4.7,-0.6,.,
CN1/C(=C\C(=O)Nc2ccc(Cl)cc2)C(C)(C)c2ccccc21,-0.2,24.4,1.7,-5.7,78.6*,70.0*,
COc1ccc(NS(=O)(=O)c2ccc(-c3coc(C)n3)cc2)cc1OC,-14.2,-2.4,.,-6.7,98.3*,83.4*,
Cn1c(O)c(N=NC(=O)CNC(=O)c2ccccc2)c2cc(Br)ccc21,-5.1,15.8,4.4,-1.0,0.3,.,
O=C(NCc1ccco1)Nc1ccc(OC(F)(F)F)cc1,3.4,4.7,0.3,-2.6,51.7*,79.7*,
O=C(NN1C(=O)c2cc(Br)ccc2NC1c1cc(Br)cc(Br)c1O)c1ccncc1 (stereo not given),-11.1,19.4,-0.3,-6.9,88.5*,51.6*,
O=C(Nc1ccc(Cl)cc1)Nc1cccnc1,-7.8,-7.4,12.7*,-2.4,63.6*,82.7*,
O=C(Nc1ccc(Cl)cc1)c1cnc(-c2ccccc2)nc1-c1ccccc1,-3.0,5.4,6.6,-6.3,72.6*,36.2*,
Nc1[nH]c(C(=O)c2ccccc2)c(-c2ccccc2C(F)(F)F)c1C(=O)NCc1ccc(F)cc1,.,-6.6,.,.,3.4,.,
CCCNC(=S)N1CCN(c2nc(-c3ccc(C)cc3)cs2)CC1,-8.5,21.1,11.9*,-4.2,99.0*,80.6*,
CC1=CC(C)(C)N2C(=O)C3(N=C(N)NC(Nc4ccccc4)=N3)c3cc(C)cc1c32 (stereo not given),-1.1,-25.9,-4.2,-3.1,88.4*,-11.9,MPTP abs DR=9.31*;MPTP cs DR=>80
COC(=O)c1[nH]c(C)c(/C(O)=C2\C(=O)C(=O)N(CCN(C)C)C2c2cccs2)c1C (stereo not given),-0.5,-8.5,5.5,-3.0,0.9,.,
O=[N+]([O-])c1c(Nc2ccccc2O)ccc2nonc12,-9.5,1.7,-3.2,-2.0,0.3,.,
CCC(C)NS(=O)(=O)c1ccc(NC(=O)C2CCCO2)cc1 (stereo not given),-20.6,-6.4,-3.5,-0.5,2.3,.,
CCCCCCC1CC(CSC(=N)N)OC1=O (stereo not given),-6.6,-18.5,1.0,-2.6,91.4*,-4.7,MPTP abs DR=i;MPTP cs DR=>80
CSc1ccccc1OCc1cc(C(=O)N2CCC(c3ccncc3)CC2)no1,-27.7,3.8,.,-7.1,59.8*,91.2*,
SMILES,pCIP destab,FAS TE block,GRIN3A LBD mod,beta cell repl,MPTP block,MPTP counter,others
CC(C)(C)c1ccc(C(=O)NCCCN2CCN(CCCNC(=O)c3ccc(C(C)(C)C)cc3)CC2)cc1,-9.3,11.1,-0.6,0.0,87.1*,85.8*,
CN1CCN(/N=C/c2ccc(-c3ccccc3)cc2)CC1,8.2,-3.7,-1.0,3.6,69.8*,-10.9,
COc1ccc(/C=C/c2nc(C#N)c(NCCN(C)C)o2)cc1OC,6.8,-5.8,1.4,-1.5,-0.1,.,
CC1(C)CC(=O)C=C(c2ccc(COC(=O)/C=C/c3ccccc3)cc2)C1=O,.,27.7,.,.,-1.1,.,
COc1ccc(-c2noc3c2-c2nc(-c4ccccc4F)sc2CC3)cc1,-0.3,30.5,-3.9,-7.2,2.8,.,
COc1ccc([N+](=O)[O-])cc1CN1CCN(c2ncc(Cc3ccccc3)cn2)CC1,.,.,.,.,-0.2,.,
C/C(=N\OC(=O)Nc1ccc(Cl)cc1)c1ncc(C(F)(F)F)cc1N1CCOCC1,1.4,4.1,2.9,-2.5,98.6*,93.6*,
Cc1cc(C)cc(NC(=O)Nc2cc(S(=O)(=O)N(C)C)ccc2C)c1,-14.7,26.5,0.5,3.5,63.7*,84.2*,
S=C(Nc1ccccc1)c1nc2ccccc2s1,-0.3,15.8,0.3,-3.2,0.4,.,
Nc1[nH]c(C(=O)c2ccccc2)c(-c2ccc(Cl)cc2Cl)c1C(=O)NCCc1c[nH]c2ccccc12,.,10.3,.,.,-1.2,.,
CCOC(=O)C1=C(c2ccccc2)c2ccccc2OC1C(=O)OCC (stereo not given),.,9.7,0.7,.,0.4,.,
Cc1ccc(S(=O)(=O)/N=C2/NC(=O)/C(=C/c3ccc(Br)o3)S2)cc1,-8.2,13.7,-12.7,0.0,53.4*,68.0*,
Cc1ccc(OCCCCn2cnc3ccccc32)c(C)c1,-9.9,3.1,2.6,-6.1,92.6*,93.4*,
O=C(O)[C@@H]1CCCN1C(=O)CCc1c[nH]c2ccccc12,4.2,-9.8,-0.3,-2.0,0.8,.,
O=C(COc1cccc2cccnc12)N/N=C/c1ccccc1O,7.0,-0.3,-0.1,-4.0,1.3,.,
CN(NC(=O)Nc1ccc(Cl)cc1)c1ncc(C(F)(F)F)cc1Cl,.,12.7,-1.2,-5.5,87.8*,91.3*,
CC1(C)Cc2ccccc2-c2nc(-c3ccccc3)oc(=O)c21,13.5,24.7,4.3,-3.9,69.5*,-3.5,MPTP abs DR=7.57*;MPTP cs DR=>80
CCC(=O)N1CCC1(C)C(=O)Nc1cc(-c2ccccc2)nn1C (stereo not given),.,-4.4,.,.,0.7,.,
